Measurements taken from PubChem BioAssay (NCATS).
Results filed as inconclusive are left out. A call without a number means that no potency is given here. Active and inactive are the calls of the source. Calls follow the shape of the dose curve; as a rule, active = well fitted cell-killing curve with a large enough effect; inconclusive = small, poorly fitted or top-dose-only effect; inactive = flat fitted curve, though single readings scatter.

assay: Cell Viability - LYMP2-020 (AID 986); conditions: series mostly up to 92.2 µM; also: nearly all actives have a fitted effect of over 55% in size
Outline: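 Luminescent ATP signal (CellTiter-Glo, 30 min at room temperature) is the read-out after 24 h compound treatment of lymphoblastoid cells at 37 C. AC50 values come from Hill-equation fits across concentrations.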

For `CC(C#N)CCC#N` (centres undefined), which Potency is on record?
The Potency was “inactive”.

With `Nc1cc(Cl)ccc1Cl` as the molecule, how does the Potency read?
Its Potency is “inactive”.

For `Nc1cccc(Cl)c1`, which Potency is on record?
The Potency was “inactive”.

For `ClCc1ccccc1`, which Potency is on record?
Its Potency is “inactive”.

Which Potency does the source give for `CCC/C=N/O` here?
Its Potency is “inactive”.

For `COc1c(C(C)(C)C)cc([N+](=O)[O-])c(C)c1[N+](=O)[O-]`, which Potency is on record?
The Potency was “inactive”.

With `O=S(=O)(Cl)c1ccccc1` as the molecule, how does the Potency read?
Its Potency is “inactive”.

With `C=CCOCC1CO1` (centres undefined) as the molecule, how does the Potency read?
The Potency was “inactive”.

For `c1ccoc1`, which Potency is on record?
Its Potency is “inactive”.

Which Potency does the source give for `Clc1ccccc1` here?
Its Potency is “inactive”.

With `ClC(Cl)(Cl)C(Cl)(Cl)Cl` as the molecule, how does the Potency read?
The Potency was “inactive”.

For `CCOC(=O)C1OC1(C)c1ccccc1` (centres undefined), which Potency is on record?
The Potency was “inactive”.

For `C/C=C/CC#N`, which Potency is on record?
Its Potency is “inactive”.

Which Potency does the source give for `ClC(Cl)C(Cl)Cl` here?
The Potency was “inactive”.

For `C=CCCl`, which Potency is on record?
The Potency was “inactive”.

For `Oc1c(Cl)cccc1Cl`, which Potency is on record?
The Potency was “inactive”.

Which Potency does the source give for `Brc1cccc(-c2ccccc2)c1` here?
The Potency was “inactive”.

With `C=CCO` as the molecule, how does the Potency read?
Its Potency is “inactive”.

For `OCCCCO`, which Potency is on record?
Its Potency is “inactive”.

Which Potency does the source give for `Nn1cnnc1` here?
Its Potency is “inactive”.

With `BrCCc1ccccc1` as the molecule, how does the Potency read?
The Potency was “inactive”.

Which Potency does the source give for `Cc1ccccc1[N+](=O)[O-]` here?
The Potency was “inactive”.

Which Potency does the source give for `CCCCOC(=O)c1ccccc1N` here?
Its Potency is “inactive”.

With `Clc1cc(Cl)c(Cl)c(Cl)c1` as the molecule, how does the Potency read?
The Potency was “inactive”.

Which Potency does the source give for `Cc1ccc(N)c(C)c1` here?
The Potency was “inactive”.

With `C1CC2OC2CC1C1CO1` (centres undefined) as the molecule, how does the Potency read?
Its Potency is “inactive”.

Which Potency does the source give for `CN(C)C(=O)Cl` here?
The Potency was “inactive”.

With `CC(=O)NNc1ccccc1` as the molecule, how does the Potency read?
The Potency was “inactive”.

With `Cc1ccc(N=C=O)cc1N=C=O` as the molecule, how does the Potency read?
Its Potency is “inactive”.

For `O=C(Cl)OCc1ccccc1`, which Potency is on record?
Its Potency is “inactive”.

With `C=CC(=O)OC` as the molecule, how does the Potency read?
Its Potency is “inactive”.

Which Potency does the source give for `CCN(CC)N=O` here?
Its Potency is “inactive”.

Which Potency does the source give for `OCC(Cl)CCl` (centres undefined) here?
The Potency was “inactive”.

Which Potency does the source give for `CC(C)CON=O` here?
The Potency was “inactive”.

With `CC[N+](=O)[O-]` as the molecule, how does the Potency read?
The Potency was “inactive”.

Which Potency does the source give for `CC(C)(Cl)[N+](=O)[O-]` here?
Its Potency is “inactive”.

For `C[N+](=O)[O-]`, which Potency is on record?
Its Potency is “inactive”.

Which Potency does the source give for `CC(C)OC(=O)Cc1ccccc1` here?
The Potency was “inactive”.

With `ClCC(Br)CBr` (centres undefined) as the molecule, how does the Potency read?
The Potency was “inactive”.
